The campaign covered roughly 320,000 compounds. About 1,300 (0.41%) were called active. Roughly 3% stayed inconclusive and do not appear here. No rule for the calls is given here. Only a sample is shown. Potency and affinity values are given separately.
test: growth inhibition of non-replicating M. tuberculosis (AID 488890); conditions: Mycobacterium tuberculosis non-replicating, at 25 µM, stronger effect = higher value;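 also: plate controls were DMSO cells for no effect and high antibiotic wells for full effect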

Compound | inhibition
Cc1ccc(SCC(=O)OCC(=O)N2CCN(C(=O)c3ccco3)CC2)c(C)c1 | 15.3%
Cc1ccc(/C=C/C(=O)N2CCCC(C(N)=O)C2)o1 (centres undefined) | 4.1%
O=C(c1ccc2c(c1)N(Cc1ccccc1F)C(=O)c1ccccc1S2)N1CCOCC1 | 33.2%
Cc1ccccc1OCc1n[nH]c(=S)n1-c1ccccc1 | -9.9%
O=C(COC(=O)c1ccccc1NCCO)NCC1CCCCC1 | 23.3%
CCOc1ccc2nc(NC(=O)Nc3ccccc3)sc2c1 | -2.52%
CCOc1ccc2nc(NC(=O)c3cccnc3)sc2c1 | 8.67%
CCOc1ccc2nc(NC(=O)c3ccc(C)o3)sc2c1 | 27.5%
CCOc1ccc2nc(NC(=O)c3ccoc3C)sc2c1 | 54.7%
COc1ccc(/C=C/C(=O)Oc2cccc(/C=N/NC(=O)Cc3ccc(Br)cc3)c2)cc1 | 23.8%
CC(NS(=O)(=O)c1ccc2c(c1)CC(C)N2C(=O)C1CC1)c1ccccc1 (centres undefined) | 12.7%
CCCc1cc(=O)[nH]c(SCC(=O)Nc2cc(S(=O)(=O)N3CCOCC3)ccc2N(CC)CC)n1 | 18.9%
CCCCn1c(N)c(N(CCOC)C(=O)COc2ccc(C(C)=O)cc2)c(=O)[nH]c1=O | -6.71%
O=C(N/N=C/c1ccc[nH]1)c1ccc([N+](=O)[O-])cc1 | -12.7%
O=C(N/N=C/c1coc2ccccc2c1=O)c1ccncc1 | 76.8%
O=C(N/N=C/c1cc2c(cc1Cl)OCO2)c1ccc2c(c1)OCCO2 | -6.98%
O=C(N/N=C\c1ccc[nH]1)c1cncc(Br)c1 | 4.75%
O=C(N/N=C/c1ccc(F)cc1)c1ccncc1 | 53.7%
COc1ccc(C(=O)N/N=C\c2coc3ccccc3c2=O)cc1 | 50.1%
O=C(N/N=C/c1cc2c(cc1Cl)OCO2)c1cccc(Br)c1 | -12.4%
O=C(N/N=C/c1ccc[nH]1)c1ccc(O)cc1 | 46.7%
CCOc1cc(C(=O)NCc2ccc(-c3nc4ccccc4o3)cc2)cc(OCC)c1OCC | 5.09%
O=C(Cc1ccc(Cl)cc1)N/N=C/c1ccccc1 | 16.8%
Cc1ccc(/C=N\Nc2cn[nH]c(=O)c2Cl)cc1 | -3.74%

Compound | inhibition
CCc1ccccc1Nc1nc2ccccc2n1C | 43.6%
CC(C)CNS(=O)(=O)c1ccc(S(=O)(=O)N2CCN(CCC#N)CC2)cc1 | 6.46%
O=C(N/N=C/c1ccccc1)c1ccc2c(c1)OCO2 | 51.5%
COc1cccc(/C=N/NC(=O)CNC(=O)c2ccc3c(c2)OCCO3)c1O | -7.52%
COc1cccc(/C=N/NC(=O)N/N=C/c2cccc(OC)c2O)c1O | -1.08%
O=C(N/N=C/c1ccc2c(c1)OCO2)c1ccc2c(c1)OCO2 | 23.3%
COc1cc(/C=N/NC(=O)c2ccoc2C)cc(OC)c1O | -10%
CCOc1cc(/C=N/NC(=O)c2ccc3c(c2)OCCO3)cc(Br)c1O | 11.1%
CCN(CC(=O)Nc1sc2c(c1C#N)CCC(C)C2)Cc1nc2ccccc2c(=O)[nH]1 (centres undefined) | 5.89%
NC(=O)C1CCCN1 (centres undefined) | 3.98%
CC1(C)CC(=O)c2cnc(NCC3CCCO3)nc2C1 (centres undefined) | -8.53%
COC(=O)CSc1nnc2c3c4c(sc3nc(-n3nc(C)cc3C)n12)COC(C)(C)C4 | 0.76%
O=C1c2ccccc2C(=O)N1CCC#Cc1ccc2cc(CCCO)oc(=O)c2c1 | 12.8%
O=C(c1ccc(COc2ccccc2Cl)o1)N1CCCC1 | -8.31%
O=C(Nc1ccccn1)c1ccc(COc2ccccc2Cl)o1 | 72.4%
CCOc1ccc(OCc2ccc(C(=O)O)o2)cc1 | 18.9%
CCc1ccc(OCc2ccc(C(=O)NCc3ccccn3)o2)cc1 | 64.5%
N/C(=N\N=C\c1cccs1)SC1CC(=O)N(c2ccc(Br)cc2)C1=O (centres undefined) | 7.06%
Cc1cc(C(=O)N/N=C/c2c[nH]c3ccccc23)c(C)o1 | 4.64%
Cc1cccc(C)c1NC(=O)Cc1cccs1 | 3.18%
Cc1cc(C)c2nc(SC3CCOC3=O)cc(C)c2c1 (centres undefined) | 0.02%
CC12CCC(C/C1=N\OC(=O)c1c(F)cccc1F)C2(C)C (centres undefined) | -9.61%
CC(=O)Nc1ccc(Oc2nc(C(F)(F)F)nc3ccccc23)cc1 | 1.04%
COCC1CCCCN1Cc1cn(-c2ccccc2)nc1-c1ccc2c(c1)OCO2 (centres undefined) | 0.23%

Compound | inhibition
CSc1ccccc1NC(=O)c1ccc(N2CCCC2=O)cc1 | 7.7%
C=CCN=C1NN=C(c2cc(C)n(CC=C)c2C)CS1 | -5.39%
C=CCn1c(C)cc(C2=NNC(=NC(C)(C)C)SC2)c1C | 27%
Cc1cccc(NC(=O)c2cc3cc([N+](=O)[O-])ccc3s2)n1 | 16.8%
O=C(Nc1ccccc1F)c1cc(C(=O)Nc2ccccc2F)cc([N+](=O)[O-])c1 | 5.63%
Cc1ccnc(NS(=O)(=O)c2ccc(NC(=O)c3ccc(Cl)cc3[N+](=O)[O-])cc2)n1 | -0.5%
Cc1cccc(C)c1NC(=O)c1ccc([N+](=O)[O-])s1 | 67%
CC(=O)Nc1ccc(S(=O)(=O)Nc2nccc(C)n2)cc1 | 20.2%
CN(C)NC(=O)c1ccc([N+](=O)[O-])s1 | 11.4%
O=c1[nH]c2c(c(=O)n1C1CCCCC1)CCC2 | -6.62%
COC(=O)c1cccc(CSc2nnc(-c3ccco3)n2-c2ccccc2)c1 | 24%
C=CCC(C=C)S(=O)(=O)c1ccc(C)cc1 (centres undefined) | -2.81%
CCCCCC1CC(/C(C)=N/NC(N)=O)OC1=O (centres undefined) | 9.08%
COCCNC(=O)c1nc2ccccc2s1 | 52.5%
COCCNC(=O)COC(=O)CSCc1nc2ccccc2s1 | -4.84%
O=C(c1ccc(-c2nc3ccccc3s2)s1)N1CCOCC1 | -4.2%
CCNC(=O)COC(=O)c1cc(C)nc2ccccc12 | -1.86%
CCN1CCN(C(=O)c2ccc(-c3nc4ccccc4s3)s2)CC1 | -3.89%
Cc1noc(C)c1COC(=O)c1ccc(-c2nc3ccccc3s2)s1 | 9.44%
O=S(=O)(Nc1ccc2cn[nH]c2c1)c1ccc(C(F)(F)F)cc1 | 21.1%
Cc1occc1C(=O)N/N=C/c1cccnc1 | -3.52%
Cc1ccc(S(=O)(=O)NCc2ccccc2)cc1C(=O)NCCc1ccc(S(N)(=O)=O)cc1 | -1.65%
CSc1ncc(CN2CCN(C3CCCC3)C(CCO)C2)cn1 (centres undefined) | 6.95%
Cc1cc2oc(=O)cc(CN(C)Cc3cccc(F)c3)c2cc1C | 12.8%

Compound | inhibition
Cc1ccc(/C=C/C(=O)O)cc1S(=O)(=O)NCCCO | -0.14%
CCOc1cc(/C=N/NC(=O)Cn2nc([N+](=O)[O-])cc2C)cc(Br)c1OCc1ccccc1C | -2.93%
Cc1cc(C)nc(NN2C(=O)C=CC2=O)n1 | -13.2%
C=CCC1(CC=C)CCCN1C(=O)CC1C(=O)NCCN1Cc1cccc(OC)c1OC (centres undefined) | -15.7%
COC(=O)c1ccc(NC(=O)c2cccc(NC(=O)c3ccccc3)c2)cc1 | 32%
CC1(C)CC2CC(C)(CN2C(=O)COC(=O)c2cccnc2Cl)C1 (centres undefined) | 14.2%
O=C(Nc1c2c(nn1-c1ccc(F)cc1)CS(=O)(=O)C2)C1CCCC1 | -10.4%
Cc1n[nH]c(C)c1CCCCOc1ccccc1 | 78.1%
COc1ccc(OCCCCc2c(C)n[nH]c2C)cc1 | 78.2%
COc1ccc(OCCCc2c(C)n[nH]c2C)cc1 | -13.9%
COc1cccc(OCCc2c(C)n[nH]c2C)c1 | 30.4%
Cc1ccc2c(c1)N(C(=O)CCC(=O)Nc1ccccc1Br)CC(C)O2 (centres undefined) | -2.28%
CCOC(=O)N1CCN(C(=O)C2c3cc(OC)c(OC)cc3C(=O)N3CCc4ccccc4C23)CC1 (centres undefined) | -11.4%
CC(=O)C1=C(C)Nc2ncnn2C1c1ccc(O)cc1 (centres undefined) | -8.89%
O=C(COC(=O)/C=C/c1ccc(F)cc1)Nc1cccc(S(=O)(=O)N2CCCC2)c1 | 17.9%
CC(=O)Nc1ccc(S(=O)(=O)n2cnc(C)c2)cc1 | -2.83%
FC(F)(F)c1nnc2ccc(N3CCCCCC3)nn12 | 8.69%
FC(F)(F)c1nnc2ccc(N3CCCC3)nn12 | 1.54%
FC(F)(F)c1nnc2ccc(N3CCCCC3)nn12 | -3.88%
Clc1ccc2nncn2n1 | 1.77%
FC(F)(Cl)c1nnc2ccc(Sc3ccccn3)nn12 | -6.69%
Cc1ccc2nnc(Cl)n2n1 | -5.68%
Cc1cc(C)c2nc(NNC(=O)c3ccc(S(=O)(=O)N4CCCC(C)C4)cc3)sc2c1 (centres undefined) | -16.4%
O=C(Nc1ccc(F)cc1)c1ccc(CSc2ccccc2)o1 | 77.5%

Compound | inhibition
COc1ccccc1NC(=O)c1ccc(CSc2ccccc2)o1 | 68.3%
CN1CCN(c2nc3c(c(=O)[nH]c(=O)n3C)n2Cc2ccccc2F)CC1 | -2.87%
CC1=C/C(=N\OC(=O)/C=C/c2ccccc2)C(C)=CC1=O | 54.5%
Cc1ccc2c(c1)/C(=N/OS(=O)(=O)c1ccccc1)CCS2 | 1.31%
COc1ccc(S(=O)(=O)/N=C2/C=CC(=O)C(C)=C2C)cc1 | 24.9%
Cc1ccc(S(=O)(=O)ON=C2CCN(S(=O)(=O)c3ccccc3)CC2)cc1 | -9.7%
CC(Cc1cccnc1)NC(=O)c1cc(COc2ccc(F)cc2Cl)on1 (centres undefined) | 15.8%
CCN(CC)c1ccc(S(=O)(=O)N2CCOCC2)cc1NC(=O)CNCc1ccccc1 | -9.09%
COc1cccc(C=NCCNC(=O)c2nonc2N)c1O | -21.9%
Nc1nonc1C(=O)NCCN=Cc1ccccc1O | -0.48%
COc1ccccc1C1C(C(=O)c2ccco2)=C(O)C(=O)N1c1cc(C)on1 (centres undefined) | 16.5%
CN1C(=O)Cn2c1nc1ccccc12 | -4.7%
COc1cc(/C=N/NC(=O)CCC(=O)Nc2ccc(C)cc2)ccc1O | 2.61%
C=CCn1c(CCNC(=O)c2cccs2)nnc1SCC(=O)Nc1cccc(Cl)c1C | 40.6%
Cc1ccc(C)c(NC(=O)CN(C)C(=O)CN2C(=O)NC3(CCc4ccccc43)C2=O)c1 (centres undefined) | 18.4%
Cc1cc(C)n(-c2cccc3cccnc23)n1 | -3.86%
Cc1ccc2cccc(NS(=O)(=O)c3ccccc3)c2n1 | 64.3%
CCOC(=O)N1CCC(NC(=O)C2CCN(C(=O)c3cc4oc(C)cc4n3Cc3c(F)cccc3Cl)CC2)CC1 | 5.49%
CCc1nc2nc(C)c(NS(=O)(=O)c3cccs3)c(=O)n2[nH]1 | -14.6%
Cc1cnc(NC(=O)c2sc3ccccc3c2Cl)s1 | -6.31%
NC(=O)NC(=O)COC(=O)c1sc2ccccc2c1Cl | 1.75%
NC(=O)COC(=O)CNC(=O)c1sc2ccccc2c1Cl | 8.7%
COCc1nnc(NC(=O)c2sc3ccccc3c2Cl)s1 | 37.3%
